From PubChem BioAssay (NCATS)
Records with an inconclusive call do not appear. Calls follow the shape of the dose curve; as a rule, active = well fitted inhibition curve with a large enough effect; inconclusive = small, poorly fitted or top-dose-only effect; inactive = flat fitted curve, though single readings scatter.

biological target: Luciferin 4-monooxygenase (Photinus pyralis) (UniProt P08659); assay: Biochemical firefly luciferase enzyme assay for NPC (AID 624030);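 also: purified P. pyralis luciferase at 10 nM with luciferin and ATP substrate; 0% = DMSO and -100% = full luciferase inhibition by PTC124 control; nearly all actives have a fitted effect of over 70% in size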; settings: purified P. pyralis luciferase, luminescence, 5 min; series mostly up to 58.6 µM; activity change, negative = inhibition: at the top concentration
Sequence (P08659 whole entry, looked up): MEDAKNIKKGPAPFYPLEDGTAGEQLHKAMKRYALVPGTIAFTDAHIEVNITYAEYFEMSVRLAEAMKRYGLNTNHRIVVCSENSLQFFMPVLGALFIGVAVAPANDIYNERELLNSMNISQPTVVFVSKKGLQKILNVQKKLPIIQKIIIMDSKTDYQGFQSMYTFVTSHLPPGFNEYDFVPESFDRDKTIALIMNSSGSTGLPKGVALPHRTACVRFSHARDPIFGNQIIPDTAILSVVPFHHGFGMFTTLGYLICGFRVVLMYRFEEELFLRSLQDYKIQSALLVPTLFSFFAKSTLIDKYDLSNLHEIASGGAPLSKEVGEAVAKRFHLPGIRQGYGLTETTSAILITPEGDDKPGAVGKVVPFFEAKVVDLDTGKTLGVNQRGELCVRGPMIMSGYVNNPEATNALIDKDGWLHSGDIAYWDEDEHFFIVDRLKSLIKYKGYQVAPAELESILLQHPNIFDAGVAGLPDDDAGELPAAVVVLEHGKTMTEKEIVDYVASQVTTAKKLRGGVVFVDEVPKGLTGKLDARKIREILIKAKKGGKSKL
Procedure, shortened: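 Counter-screen for direct inhibition of the luciferase enzyme by approved-drug library compounds, run at 10 nM enzyme in 50 mM Tris acetate (final). Luminescence was read within 5 min of enzyme-buffer addition and normalized to PTC124 versus DMSO (0%).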

Activity change, negative = inhibition, inactive:
CCC[C@@H]1CC(C(=O)NC(C2O[C@H](SC)C(OP(=O)(O)O)[C@H](O)[C@H]2O)[C@H](C)Cl)N(C)C1 (stereo partly specified) -3.85%
CCN1C(=O)c2ccccc2C1Nc1cccc(OCCN2CCCCC2)c1 (stereo unspecified) 1.18%
CN1C2CCC1CC(NC(=O)n1c(=O)[nH]c3ccccc31)C2 (stereo unspecified) -1.13%
CO[C@H]1C[C@@H](O[C@@H]2[C@@H](C)O[C@@H](O[C@@H]3/C(C)=C/CC4C[C@@H](C[C@]5(C=C[C@@H](C)[C@H](C6CCCCC6)O5)O4)OC(=O)[C@@H]4C=C(C)[C@@H](O)[C@H]5OC/C(=C\C=C\[C@@H]3C)[C@]54O)C[C@H]2OC)O[C@@H](C)[C@@H]1O -0.99%
Cc1nc2n(c(=O)c1CCN1CCC(c3noc4cc(F)ccc34)CC1)CCC[C@@H]2O -0.576%
CCCCCCCCCCCCCCCC(=O)O[C@@H]1CC(C)=C(\C=C/C(C)=C\C=C/C(C)=C\C=C\C=C(C)\C=C\C=C(C)\C=C\C2=C(C)C[C@@H](OC(=O)CCCCCCCCCCCCCCC)CC2(C)C)C(C)(C)C1 -3.65%
CCCCCCC(O)C/C=C\CCCCCCCC(=O)O (stereo unspecified) -13.6%
CCC(=O)OC1CCC2C3CCc4cc(O)ccc4C3CCC12C (stereo unspecified) -8.38%
CC1CC2C3CCC4=CC(=O)C=CC4(C)[C@@]3(F)C(O)CC2(C)[C@@]1(O)C(=O)CCl (stereo partly specified) -4.98%
CCC[C@]1(CCc2ccccc2)CC(O)=C([C@H](CC)c2cccc(NS(=O)(=O)c3ccc(C(F)(F)F)cn3)c2)C(=O)O1 -12.4%
CC[C@H]1OC(=O)[C@H](C)[C@@H](O[C@H]2C[C@@](C)(OC)[C@@H](O)[C@H](C)O2)[C@H](C)[C@@H](O[C@@H]2O[C@H](C)C[C@H](N(C)C)[C@H]2O)[C@](C)(O)C[C@@H](C)[C@@H]2N[C@@H](COCCOC)O[C@H]([C@H]2C)[C@]1(C)O -0.0397%
